{"source": "the supplement of paper PMC6555819", "data": [{"test_system": "VDR:RXRa (NR concentration 270 nM, RXRa partner concentration 90 nM)", "assay": "PBM binding z-score (relative to random genomic background probes); higher = stronger binding; sequences stand for … in GC…GCGATTGACAGCGTAGAATGAAGG", "procedure": "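Protein-binding microarray (Agilent 4x180K custom design, double-stranded 60-nt probes: 5' GC cap, 34-nt variable region, 24-nt constant primer region; full probe sequence given). Purified or IVT nuclear receptor:RXRα heterodimers (3:1 NR:RXRα, mostly 270:90 nM) or homodimers were incubated for 1 h in PBS with 2% milk and no ligand, then detected with Alexa488 antibodies. Fluorescence from o1-orientation probes (~5 replicates averaged) was converted to z-scores against 500 random hg19 background probes. Variable regions are seed direct-repeat (DR0–DR5) sites, all their single-nucleotide variants and half-site ablations.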", "values": [{"sequence": "AGAACGAGGGCGCGCTGAGTTGATAGCAGAGTAG", "PBM binding z-score": 0.589}, {"sequence": "AGGCAAAGTTCATCTAGGTAACGTAAGATATGCT", "PBM binding z-score": 4.86}, {"sequence": "CCTACTGGGCCATCAGGTCATCGATATCAACGTT", "PBM binding z-score": 1.77}, {"sequence": "CCTACTGGGCCATTCAGGGGTCATTGATCATATG", "PBM binding z-score": 4.82}, {"sequence": "TCATATAGGTAAAAGGTGACAGTCGGTGTGGTAA", "PBM binding z-score": 1.35}, {"sequence": "AGAATGAGGTTAAGATCAGGGACACAGAATACAT", "PBM binding z-score": 1.93}, {"sequence": "ATACCAAGGTGATCGTGAGGTCGTAGATACTAAC", "PBM binding z-score": 2.42}, {"sequence": "CCTACTAGGCCAAGGTCATTGATCAGTCAAAGCA", "PBM binding z-score": 3.48}, {"sequence": "CGAACTAGGTCATTGACAGGACAGTTAATAGTAA", "PBM binding z-score": 2.16}, {"sequence": "ACTAGCAGGCCAAGTCTGGGTCACTCAAACAAAG", "PBM binding z-score": 0.77}, {"sequence": "GCTGCTAAGTCAACTGATGGTCAGCTAAAGCTCG", "PBM binding z-score": -0.619}, {"sequence": "GTGACTGGGGCATCAGCAGGTTACCATAACTTAA", "PBM binding z-score": 0.163}, {"sequence": "TCGTGTAGATCAAAGGTTAAGAAAGCCGAAGCCT", "PBM binding z-score": 1.45}, {"sequence": "TAGCCTAGGTCATTCAGTGGCCAGTATAGAAAGC", "PBM binding z-score": 2.43}, {"sequence": "AGAAAGAGGTTACCAAAGATCAGGGAAACGCTTG", "PBM binding z-score": 1.3}, {"sequence": "TCTTGTGGATCAATAGAGGTTAAGAAAGTGCGCT", "PBM binding z-score": 1.73}, {"sequence": "TCATATAGGTGAAGGTGAAAGTCGAACGATATGA", "PBM binding z-score": 0.278}, {"sequence": "TCTATTAGTTTATTAGGGCAACCGAAACAGCGGA", "PBM binding z-score": 1.03}, {"sequence": "ATATGTAGGTTAAGGGGCATTCAGGTTGGTTCGC", "PBM binding z-score": 2.2}, {"sequence": "CAAACTAGGTCAAGAGGGCAAAGTCCGCTTCCCG", "PBM binding z-score": 3.46}, {"sequence": "CAGCCTAGGTCTGGGCCAGTATAGGAGGAACGTT", "PBM binding z-score": -0.828}, {"sequence": "TCGGCTAGGTCAACGATGGTCAGCTAATCTGCTA", "PBM binding z-score": 1.73}, {"sequence": "GCTAGTTGGTCAGCAAAAGGTCACACACCGGTCG", "PBM binding z-score": 4.13}, {"sequence": "CCGACTGGGGCATAAAGGTTACCATACCATCCGG", "PBM binding z-score": 1.4}, {"sequence": "CCTGCTAGGTCATGGTCCGCTAATCTACAGTATG", "PBM binding z-score": 1.27}, {"sequence": "GCTTGTAGATCAGGGTTAAGAAAGACTAAGCTAA", "PBM binding z-score": 0.179}, {"sequence": "CGTCCTAGGTCATAGGAGGTCAGTGAAGACAGAT", "PBM binding z-score": 5.59}, {"sequence": "TCTTGTAGATGAGCAGGTTAAGAAAGCTGGCCAA", "PBM binding z-score": -0.0672}, {"sequence": "CCTTACGGGTCACTCCAGATTATAGCATCGGAGT", "PBM binding z-score": 2.72}, {"sequence": "ATCTTTAGGTAAAGTTCAGTGAAAGATCGATAGA", "PBM binding z-score": 1.7}, {"sequence": "ACAGAGAGGTGATGAAGGTAACTCAGGCTATCAT", "PBM binding z-score": 0.7}, {"sequence": "CAGCCTAGGTCAGGGCGAGTATAGGAGGAACGTT", "PBM binding z-score": 0.552}, {"sequence": "TCGAGTAGGTTACCAATGGGGGATTCAGCTTTCT", "PBM binding z-score": 0.83}, {"sequence": "CAAACTAGGTCACCGGAAGGTGAAAGTCCGCATG", "PBM binding z-score": 3.4}, {"sequence": "CGGACTAGGTCAAGGACAGTGAATCTCCGCACGC", "PBM binding z-score": 0.867}, {"sequence": "GCTGCTAGGTCAGGTTGGTCATCTAACGGGTACG", "PBM binding z-score": 1.25}, {"sequence": "TTACCAAGGAGAGCTGAGGTCGTTGATCCAACTC", "PBM binding z-score": 1.15}, {"sequence": "AGAATGAGGTTATTATGATCAGGGAATTGCGGTC", "PBM binding z-score": 1.65}, {"sequence": "CGTCAAAGTTCAAGGTATCGTAACAGAAAGCAGC", "PBM binding z-score": 3.74}, {"sequence": "CGAACTAGGTTATTGACAGGACAGTGAATAGTAA", "PBM binding z-score": 0.204}]}]}
